Results: PubChem BioAssay (NCATS)
Inconclusive results are not listed. Active and inactive are the calls of the source. Calls follow the shape of the dose curve; as a rule, active = well fitted curve in the direction sought with a large enough effect; inconclusive = small, poorly fitted or top-dose-only effect, or another doubt; inactive = no such curve, though single readings can be large; an effect the other way counts as inactive or inconclusive.
Also: nearly all actives have a fitted effect of over 35% in size.
Potency is read from the fitted curve at half-maximal effect.

Assay: Quantitative High-Throughput drug screen in 47 multiple myeloma cell lines against the NCATS MIPE library collection: KHM11_PLB cell viability assay (AID 1918962)
Conditions: KHM11 myeloma cell viability, CellTiter-Glo ATP luminescence, 48 h; series mostly up to 45.8 µM; viability, % of DMSO control: at the top concentration
Method in brief: (§1)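 Myeloma cells (500 per well) were exposed to MIPE 4.0 compounds by pin transfer and incubated 48 hours at 37C, 5% CO2. Viability was read as ATP by CellTiter-Glo luminescence, normalised to DMSO (100%) and media-only (0%) wells.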
For CO[C@H]1/C=C\O[C@@]2(C)Oc3c(C)c(O)c4c(O)c(c(C=NN5CCN(C6CCCC6)CC5)c(O)c4c3C2=O)NC(=O)C(C)=CC=C[C@H](C)[C@H](O)[C@@H](C)[C@@H](O)[C@@H](C)[C@H](OC(C)=O)[C@H]1C, the Potency was 0.118 µM (active).
For COc1cc(CNC(=O)CCCCC=CC(C)C)ccc1O, the “viability, % of DMSO control” value was 119% (inactive).
With CCN(CC)CCCCNc1nc2cc(Cl)c(Cl)cc2nc1-c1ccc(-c2cccs2)s1 the Potency was 10.5 µM (active).
With CN(C)CC[C@H](CSc1ccccc1)Nc1ccc(S(=O)(=O)NC(=O)c2ccc(N3CCN(Cc4ccccc4-c4ccc(Cl)cc4)CC3)cc2)cc1[N+](=O)[O-] the Potency was 5.26 µM (active).
In the case of COc1cc(C=CC(=O)O)ccc1O, the “viability, % of DMSO control” value was 78% (inactive).
In the case of COC(=O)Nc1ccc(-c2nc(N3CCOCC3)c3cnn(C4CCN(C(=O)OC)CC4)c3n2)cc1, the Potency was 0.0833 µM (active).
With O=C(CC12CC3CC(CC(C3)C1)C2)Nc1cccc2nc(NCCNCCO)ccc12 the Potency was 5.26 µM (active).
For NC1(C(=O)N[C@@H](CCO)c2ccc(Cl)cc2)CCN(c2ncnc3[nH]ccc23)CC1, the Potency was 1.87 µM (active).
With Cc1cn([C@@H]2C[C@@H](O)[C@H](CO)O2)c(=O)[nH]c1=O the “viability, % of DMSO control” value was 122% (inactive).
With CC1=C(C(=O)Nc2cc3cn[nH]c3cc2F)C(c2ccc(C(F)(F)F)cc2)CC(=O)N1 (configuration not stated) the “viability, % of DMSO control” value was 116% (inactive).
With CC(=O)NCCC(=O)N[C@@H](CCC(N)=O)C(=O)N[C@@H](CO)C(=O)N[C@@H](CCC(N)=O)C(=O)N[C@@H](CCC(N)=O)C(=O)N[C@H](C(=O)N[C@@H](Cc1ccccc1)C(=O)N[C@]1(C)CCCCCCC=CCCC[C@@](C)(C(=O)N[C@@H](CCC(N)=O)C(=O)N[C@@H](CC(N)=O)C(N)=O)NC(=O)[C@H](CC(C)C)NC(=O)[C@H](CC(C)C)NC(=O)[C@@H](CCCNC(=N)N)NC(=O)[C@H](Cc2c[nH]c3ccccc23)NC(=O)[C@H](CC(C)C)NC(=O)[C@H](CC(N)=O)NC1=O)[C@H](C)O the Potency was 18.7 µM (active).
With CN(C)CCOc1ccc(C(=C(CCCl)c2ccccc2)c2ccccc2)cc1 the “viability, % of DMSO control” value was 118% (inactive).
For CC(C)n1c(C=C[C@H](O)C[C@H](O)CC(=O)O)c(-c2ccc(F)cc2)c2ccccc21, the Potency was 14.8 µM (active).
With CN1CC(=O)N2C(Cc3c([nH]c4ccccc34)[C@H]2c2ccc3c(c2)OCO3)C1=O (some centres not stated) the “viability, % of DMSO control” value was 87.7% (inactive).
For CC(C)Oc1cc(Nc2nc(N[C@@H](C)c3ccc(F)cn3)ncc2Cl)[nH]n1, the Potency was 10.5 µM (active).
For C[C@@H](N)c1ccc(C(=O)Nc2ccnc3[nH]ccc23)cc1, the Potency was 20.9 µM (active).

Assay: Quantitative High-Throughput drug screen in 47 multiple myeloma cell lines against the NCATS MIPE library collection: JIM3_ECACC cell viability assay (AID 1918963)
Conditions: JIM3 myeloma viability, CellTiter-Glo ATP, 48 h; series mostly up to 45.8 µM; viability, percent of control: at the top concentration
Method in brief: as §1
For Cc1cc(CS(=O)(=O)c2ccccc2)cc(OCc2ccc(CN3CCC[C@H]3CO)cc2)c1, the Potency was 20.9 µM (active).
With CC(C)(CO)[C@@H](O)C(=O)NCCC(=O)O the “viability, percent of control” value was 106% (inactive).
In the case of CC1(C)[C@H]2CC[C@]3(C)[C@@H](C(=O)C=C4[C@@H]5C[C@@](C)(C(=O)O)CC[C@]5(C)CC[C@]43C)[C@@]2(C)CC[C@@H]1O, the “viability, percent of control” value was 107% (inactive).
In the case of OC(c1cc(C(F)(F)F)nc2c(C(F)(F)F)cccc12)C1CCCCN1 (configuration not stated), the Potency was 18.7 µM (active).
In the case of COc1cc(CNC(=O)CCCCC=CC(C)C)ccc1O, the “viability, percent of control” value was 90.1% (inactive).
In the case of CCN(CC)CCCCNc1nc2cc(Cl)c(Cl)cc2nc1-c1ccc(-c2cccs2)s1, the Potency was 8.33 µM (active).
In the case of CN1[C@H]2CC[C@H]1CC(OC(=O)c1c[nH]c3ccccc13)C2 (some centres not stated), the “viability, percent of control” value was 92.6% (inactive).
With CCCCOCCOc1nc(-c2ccc(C(=O)O)c(F)c2)sc1C the Potency was 0.372 µM (active).
With COc1nc(C)cnc1NS(=O)(=O)c1cccnc1-c1ccc(-c2nnco2)cc1 the “viability, percent of control” value was 128% (inactive).
For CC[C@H](CC#N)OC(=O)N[C@@H](C)c1cccc(NC(=O)Nc2ccc(-c3cnco3)c(OC)c2)c1, the Potency was 1.32 µM (active).
With COC(=O)Nc1ccc(-c2nc(N3CCOCC3)c3cnn(C4CCN(C(=O)OC)CC4)c3n2)cc1 the Potency was 0.264 µM (active).
With CN[C@@H](C)[C@H]1[C@H](O)C[C@@]2(C)[C@@H]3CC[C@H]4C(C)(C)[C@@H](NC)CC[C@@]45C[C@@]35CC[C@]12C the “viability, percent of control” value was 115% (inactive).
In the case of O=C(CC12CC3CC(CC(C3)C1)C2)Nc1cccc2nc(NCCNCCO)ccc12, the Potency was 9.35 µM (active).
With NC1(C(=O)N[C@@H](CCO)c2ccc(Cl)cc2)CCN(c2ncnc3[nH]ccc23)CC1 the Potency was 1.05 µM (active).
For Cc1cn([C@@H]2C[C@@H](O)[C@H](CO)O2)c(=O)[nH]c1=O, the “viability, percent of control” value was 107% (inactive).
For CC1=C(C(=O)Nc2cc3cn[nH]c3cc2F)C(c2ccc(C(F)(F)F)cc2)CC(=O)N1 (configuration not stated), the “viability, percent of control” value was 120% (inactive).
In the case of CC(=O)NCCC(=O)N[C@@H](CCC(N)=O)C(=O)N[C@@H](CO)C(=O)N[C@@H](CCC(N)=O)C(=O)N[C@@H](CCC(N)=O)C(=O)N[C@H](C(=O)N[C@@H](Cc1ccccc1)C(=O)N[C@]1(C)CCCCCCC=CCCC[C@@](C)(C(=O)N[C@@H](CCC(N)=O)C(=O)N[C@@H](CC(N)=O)C(N)=O)NC(=O)[C@H](CC(C)C)NC(=O)[C@H](CC(C)C)NC(=O)[C@@H](CCCNC(=N)N)NC(=O)[C@H](Cc2c[nH]c3ccccc23)NC(=O)[C@H](CC(C)C)NC(=O)[C@H](CC(N)=O)NC1=O)[C@H](C)O, the Potency was 20.9 µM (active).
For CS(=O)(=O)c1ccc(C2=C(c3ccccc3)C(=O)OC2)cc1, the “viability, percent of control” value was 108% (inactive).
In the case of CCC(c1ccc(O)cc1)C(CC)c1ccc(O)cc1 (configuration not stated), the “viability, percent of control” value was 129% (inactive).
For CC(C)n1c(C=C[C@H](O)C[C@H](O)CC(=O)O)c(-c2ccc(F)cc2)c2ccccc21, the Potency was 16.6 µM (active).
In the case of CN1CC(=O)N2C(Cc3c([nH]c4ccccc34)[C@H]2c2ccc3c(c2)OCO3)C1=O (some centres not stated), the “viability, percent of control” value was 78.8% (inactive).
With CCCCC(C)(C)[C@H](O)C=C[C@H]1[C@H](O)CC(=O)[C@H]1CC=CCCCC(=O)O the Potency was 20.9 µM (active).
In the case of CC(C)Oc1cc(Nc2nc(N[C@@H](C)c3ccc(F)cn3)ncc2Cl)[nH]n1, the Potency was 8.33 µM (active).
In the case of CC(C)(O)CC(=O)NCCn1ccc2ncnc(Nc3ccc(Oc4cccc(C(F)(F)F)c4)c(Cl)c3)c21, the Potency was 23.5 µM (active).
In the case of C[C@@H](N)c1ccc(C(=O)Nc2ccnc3[nH]ccc23)cc1, the Potency was 20.9 µM (active).
With CN1c2ccccc2C(=O)N2CCc3c([nH]c4ccccc34)C21 (configuration not stated) the Potency was 23.5 µM (active).
